# Assay results published in ChEMBL document CHEMBL3988442, “University of Dundee, Small-Polar-MMV Screening Library” (2021).
# Target: T1, Aspartate--tRNA(Asp/Asn) ligase (Mycobacterium tuberculosis (strain ATCC 25618 / H37Rv)) (UniProt P9WFW3); further: in the data most compounds retested in dose-response had high values
# T1 sequence (whole entry): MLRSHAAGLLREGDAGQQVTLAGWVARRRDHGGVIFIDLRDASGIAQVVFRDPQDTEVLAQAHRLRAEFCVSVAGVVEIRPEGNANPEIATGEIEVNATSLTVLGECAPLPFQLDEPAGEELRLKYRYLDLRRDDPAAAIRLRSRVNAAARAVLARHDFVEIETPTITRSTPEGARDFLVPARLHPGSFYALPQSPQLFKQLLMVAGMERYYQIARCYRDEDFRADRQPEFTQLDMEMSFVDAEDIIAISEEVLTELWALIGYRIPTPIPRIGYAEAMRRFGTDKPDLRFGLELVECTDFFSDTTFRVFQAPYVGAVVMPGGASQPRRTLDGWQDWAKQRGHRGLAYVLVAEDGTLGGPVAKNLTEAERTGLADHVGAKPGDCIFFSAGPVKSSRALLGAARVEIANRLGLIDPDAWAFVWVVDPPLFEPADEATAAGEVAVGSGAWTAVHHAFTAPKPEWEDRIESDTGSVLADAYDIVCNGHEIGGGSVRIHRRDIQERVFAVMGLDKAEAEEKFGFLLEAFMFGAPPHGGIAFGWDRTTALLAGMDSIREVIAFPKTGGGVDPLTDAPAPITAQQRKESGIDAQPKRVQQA
# Test: Assay for Asp RNA synthetase-1 from Mycobacterium tuberculosis
# Type: functional
# Parameters: scale not given: direction of the effect not stated beside the values
# Details: 30 µM
row,SMILES,Percent Effect [%]
1,CCn1cc(CN2CCCN(C(=O)CCc3ccncc3)CC2)cn1,0.516
2,O=C(c1cccc(N2CCCC2=O)c1)N1CCCC(n2cncn2)C1 (stereo not given),-4.55
3,CC(C)N1CCC(CNCc2c[nH]nc2C(C)(C)C)C1 (stereo not given),7.32
4,Cc1nnc(N2CCC(CN(C)C(C)C)CC2)c(C#N)c1C,-0.173
5,Cn1nnc2c1CCN(Cc1nccs1)C2COCc1ccccc1 (stereo not given),2.63
6,CS(=O)(=O)N1CCC2(CC1)CC(CC(=O)NC1CC1)c1ccccc12 (stereo not given),6.15
7,CCc1[nH]ncc1C(=O)N1CCCC(n2cccn2)C1 (stereo not given),-2.98
8,Cc1cc(CN2CCN(CC(O)c3ccccc3)CC2)no1 (stereo not given),-5.08
9,O=C(CCc1nc2cccnc2[nH]1)NCc1cccnc1,-0.232
10,CCOCCCC(=O)NCCC(=O)N1CCN(c2ccccn2)CC1,0.809
11,Cc1nnc(C2Cc3ccccc3CN2Cc2ncc(C(C)(C)C)o2)o1 (stereo not given),0.807
12,CC(C)N1CCN(C(=O)Nc2cnn(CC(N)=O)c2)CC1,-5.08
13,CN(C)CC1CN(Cc2csc(C3CCCC3)n2)CCO1 (stereo not given),1.38
14,CCc1nnc2n1CCN(Cc1ccc3c(c1)OCCO3)C2,4.98
15,Cn1nc(C2CN(C(=O)c3cscn3)C2)c2nccnc21,2.04
16,COc1cccc(-n2nnc(C(=O)N3CCCC3)c2C)c1,-2.63
17,CC(C)n1ncc2c1NC(=O)CC21C(=O)Nc2c(Cl)cc(Cl)cc21 (stereo not given),0.842
18,Cc1nc(CN(C)C2CCN(CC3CCCCC3)C2)no1 (stereo not given),-2.62
19,Cc1ccccc1C1CCCN1C(=O)CN1CC2(CCNCC2)OC1=O (stereo not given),3.25
20,CCc1nc(C)c(C(=O)NCCN2CCC(C)CC2)s1,-0.879

row,SMILES,Percent Effect [%]
1,Cc1ccc(CC(=O)N(C)CC2(O)CCN(c3ccccn3)C2)s1 (stereo not given),5.23
2,CCCc1noc(CN2CCCC2c2ccsc2)n1 (stereo not given),-3.91
3,Cn1nccc1C(=O)N1CCOC(Cc2cccnc2)C1 (stereo not given),-0.485
4,CCC(=O)N1CCC(Cc2ccccc2-c2ccccc2)(C(N)=O)C1 (stereo not given),-7.87
5,Cc1cccnc1C(=O)N1CCCC(c2[nH]ncc2S(C)(=O)=O)C1 (stereo not given),3.25
6,CC(C)c1nc(C2CCCN2C(=O)c2ccc(N(C)C)nn2)no1 (stereo not given),5.45
7,Cc1cc(C)c(CNC(=O)N2CCCC2c2cccn2C)c(=O)[nH]1 (stereo not given),-3.71
8,CCN(Cc1ccc2c(c1)OCCO2)S(=O)(=O)N(C)C(C)C,-0.607
9,Cc1cc(C(=O)N2CCC3(CCCN(CC4CC4)C3=O)C2)c(C)n1C (stereo not given),-1.12
10,O=C(c1cn(-c2cc(N3CCOCC3)ncn2)cn1)N1CCSCC1,-0.834
11,CCc1nccn1C1CCCN(C(=O)c2ccc3nncn3c2)C1 (stereo not given),-8.68
12,CCOCCCNC(=O)c1cc(C)nc(N2CCCC2)n1,-5.84
13,O=C(C1CCC1)N1CCN(Cc2ccsc2)[C@H]2CS(=O)(=O)C[C@H]21,-4.67
14,O=C(c1cccnc1N1CCOCC1)N1CCCC1Cn1cccn1 (stereo not given),-2.94
15,CC(C)CN1CCC2(C=C(C(=O)N3CCCC3)c3ccccc32)CC1,0.582
16,CCCc1cc(C(=O)N2CCCC2c2cccnc2)[nH]n1 (stereo not given),3.74
17,CCOc1cc(C)ccc1NC(=O)N(C)Cc1cnn(C)c1,4.37
18,O=C(N1CCCC1)N1CCC2(CCCN(CCOc3ccccc3)C2)C1 (stereo not given),-0.364
19,Cc1nc(CN2CCCC(N(C)CCc3cccs3)C2)no1 (stereo not given),-3.43
20,CC(C)(C#N)C(=O)N1CCCC(c2cc(C(F)(F)F)[nH]n2)C1 (stereo not given),-1.34

# Target: Shiga toxin 2 (Escherichia coli O157:H7) (UniProt P09385+P09386)
# Test: E. coli 0.157:H7 Shiga Toxin SOP - stx2 screening assay
# Type: functional
# Parameters: scale not given: direction of the effect not stated beside the values
# Details: 30 µM
row,SMILES,Percent Effect [%]
1,CCn1cc(CN2CCCN(C(=O)CCc3ccncc3)CC2)cn1,-80.5
2,O=C(c1cccc(N2CCCC2=O)c1)N1CCCC(n2cncn2)C1 (stereo not given),17.8
3,CC(C)N1CCC(CNCc2c[nH]nc2C(C)(C)C)C1 (stereo not given),11.2
4,Cc1nnc(N2CCC(CN(C)C(C)C)CC2)c(C#N)c1C,-25
5,Cn1nnc2c1CCN(Cc1nccs1)C2COCc1ccccc1 (stereo not given),-58
6,CS(=O)(=O)N1CCC2(CC1)CC(CC(=O)NC1CC1)c1ccccc12 (stereo not given),4.11
7,CCc1[nH]ncc1C(=O)N1CCCC(n2cccn2)C1 (stereo not given),3.89
8,Cc1cc(CN2CCN(CC(O)c3ccccc3)CC2)no1 (stereo not given),3.56
9,O=C(CCc1nc2cccnc2[nH]1)NCc1cccnc1,-44
10,CCOCCCC(=O)NCCC(=O)N1CCN(c2ccccn2)CC1,-65.6
11,Cc1nnc(C2Cc3ccccc3CN2Cc2ncc(C(C)(C)C)o2)o1 (stereo not given),8.47
12,CC(C)N1CCN(C(=O)Nc2cnn(CC(N)=O)c2)CC1,-11.9
13,CN(C)CC1CN(Cc2csc(C3CCCC3)n2)CCO1 (stereo not given),14.5
14,CCc1nnc2n1CCN(Cc1ccc3c(c1)OCCO3)C2,15.5
15,Cn1nc(C2CN(C(=O)c3cscn3)C2)c2nccnc21,8.15
16,COc1cccc(-n2nnc(C(=O)N3CCCC3)c2C)c1,5.03
17,CC(C)n1ncc2c1NC(=O)CC21C(=O)Nc2c(Cl)cc(Cl)cc21 (stereo not given),1.79
18,Cc1nc(CN(C)C2CCN(CC3CCCCC3)C2)no1 (stereo not given),-9.5
19,Cc1ccccc1C1CCCN1C(=O)CN1CC2(CCNCC2)OC1=O (stereo not given),2.84
20,CCc1nc(C)c(C(=O)NCCN2CCC(C)CC2)s1,-68.3

row,SMILES,Percent Effect [%]
1,Cc1ccc(CC(=O)N(C)CC2(O)CCN(c3ccccn3)C2)s1 (stereo not given),-0.365
2,CCCc1noc(CN2CCCC2c2ccsc2)n1 (stereo not given),0.761
3,Cn1nccc1C(=O)N1CCOC(Cc2cccnc2)C1 (stereo not given),-23.7
4,CCC(=O)N1CCC(Cc2ccccc2-c2ccccc2)(C(N)=O)C1 (stereo not given),6.14
5,Cc1cccnc1C(=O)N1CCCC(c2[nH]ncc2S(C)(=O)=O)C1 (stereo not given),15.7
6,CC(C)c1nc(C2CCCN2C(=O)c2ccc(N(C)C)nn2)no1 (stereo not given),18.3
7,Cc1cc(C)c(CNC(=O)N2CCCC2c2cccn2C)c(=O)[nH]1 (stereo not given),-31.2
8,CCN(Cc1ccc2c(c1)OCCO2)S(=O)(=O)N(C)C(C)C,9.34
9,Cc1cc(C(=O)N2CCC3(CCCN(CC4CC4)C3=O)C2)c(C)n1C (stereo not given),-7.28
10,O=C(c1cn(-c2cc(N3CCOCC3)ncn2)cn1)N1CCSCC1,-38.5
11,CCc1nccn1C1CCCN(C(=O)c2ccc3nncn3c2)C1 (stereo not given),7.36
12,CCOCCCNC(=O)c1cc(C)nc(N2CCCC2)n1,-10.3
13,O=C(C1CCC1)N1CCN(Cc2ccsc2)[C@H]2CS(=O)(=O)C[C@H]21,-39.6
14,O=C(c1cccnc1N1CCOCC1)N1CCCC1Cn1cccn1 (stereo not given),31.6
15,CC(C)CN1CCC2(C=C(C(=O)N3CCCC3)c3ccccc32)CC1,-8.02
16,CCCc1cc(C(=O)N2CCCC2c2cccnc2)[nH]n1 (stereo not given),11.1
17,CCOc1cc(C)ccc1NC(=O)N(C)Cc1cnn(C)c1,24
18,O=C(N1CCCC1)N1CCC2(CCCN(CCOc3ccccc3)C2)C1 (stereo not given),-4.82
19,Cc1nc(CN2CCCC(N(C)CCc3cccs3)C2)no1 (stereo not given),25.8
20,CC(C)(C#N)C(=O)N1CCCC(c2cc(C(F)(F)F)[nH]n2)C1 (stereo not given),-11.7
